Structures are written as SMILES. In all, about 190,000 compounds went through this assay and about 810 (0.43%) were called active. Rule as the data show it: active = inhibition above about 50%; inactive = the rest. The list comes from a sample in which actives are over-represented; it also holds similar structures and randomly drawn compounds.

Chain of Mannose-6-phosphate isomerase (Homo sapiens) (P34949 whole entry, looked up): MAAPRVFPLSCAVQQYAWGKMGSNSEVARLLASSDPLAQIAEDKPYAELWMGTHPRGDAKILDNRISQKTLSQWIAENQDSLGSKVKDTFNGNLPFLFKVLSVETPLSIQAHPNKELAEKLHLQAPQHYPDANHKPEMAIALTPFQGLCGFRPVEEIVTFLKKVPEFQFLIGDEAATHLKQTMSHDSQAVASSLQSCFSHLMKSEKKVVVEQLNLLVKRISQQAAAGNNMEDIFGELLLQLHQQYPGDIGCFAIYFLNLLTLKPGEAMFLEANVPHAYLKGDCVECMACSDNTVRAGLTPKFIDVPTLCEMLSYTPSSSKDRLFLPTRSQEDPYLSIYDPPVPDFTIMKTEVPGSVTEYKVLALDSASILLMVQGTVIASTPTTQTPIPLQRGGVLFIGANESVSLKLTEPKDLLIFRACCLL

This assay addresses Mannose-6-phosphate isomerase (Homo sapiens) (UniProt P34949). Kind of assay: inhibitors of human PMI, primary screen, biochemical, fluorescence intensity, coupled assay (AID 1209).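 Also: plate controls were DMSO vehicle for no effect and wells lacking substrate for full effect.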 To be noted: purified PMI enzyme, at 20 µM, stronger effect = higher value.
Consider `CN1C(=O)/C(=C/C=C2\SCCN2C)N(C)C1=S`, for which the inhibition was 45.3% (inactive). On to `Cc1ccc(NS(=O)(=O)c2cc(C(=O)O)ccc2Cl)c(C)c1`, for which the inhibition is -31.1% (inactive).

In the case of `O=C(O)C1Sc2[nH]c(=O)sc2C2c3ccc(O)cc3OC(=O)C12` (configuration not stated), the inhibition was 24.3% (inactive). `CCCC[n+]1c(C)sc2ccc(C)cc21`: the inhibition was 61.6% (active).

In the case of `CCN(CC(=O)NCc1ccc(F)cc1)Cc1cc(=O)n2ccsc2n1`, the inhibition is -30.2% (inactive). Take `Cc1c(C(=O)OC(C)C(C)C[N+](C)(C)C)oc2ccccc12` (configuration not stated): the inhibition is 1.7% (inactive). `Cc1ccc(S(=O)(=O)N2CCCC(C(=O)NCc3cccnc3)C2)cc1Cl` (configuration not stated): the inhibition is 12.2% (inactive). For `c1ccc(OCc2nnc3n2N=C(c2ccccc2)CS3)cc1` the value was 47.7% (inactive); for `CCOC(=O)c1ccc(N=c2ssnc2Cl)cc1`, 66.1% (active); for `COc1ccc(NC(=S)Nc2cccc3cnccc23)cc1`, 64.2% (active).

`CCOc1ccc2c(c1)n([O-])c1c([n+]2=O)CCCC1`: the inhibition was 56.8% (active). As for `CCN(CC)CCn1c(=N)n(CC(O)c2ccc(OC)c(OC)c2)c2ccccc21` (configuration not stated), the inhibition is -0.3% (inactive). As to `N/C(=N/O)c1nc(N2CCCCC2)nc(N2CCCCC2)n1`, the inhibition is 2.2% (inactive). In the case of `Cc1cc(C)cc(N2C(=O)c3nccnc3C2=O)c1`, the inhibition was 1.6% (inactive). Consider `O=C(Nc1cc(N2CCOCC2)ncn1)NC1(C(F)(F)F)Oc2ccccc2O1`, for which the inhibition is 35.5% (inactive).

On to `CCN(C(=S)Nc1cccnc1)c1ccccc1`, for which the inhibition is 4% (inactive). Take `CN(Cc1ccccc1)C(=O)COC(=O)c1ccc(Cl)c(N)c1`: the inhibition is 9.3% (inactive). Take `Oc1cccc(NC(=S)Nc2cccnc2)c1`: the inhibition was 14.8% (inactive).

In the case of `CCN(CC)S(=O)(=O)c1ccc(OC)c(NC(=O)Cc2cccs2)c1`, the inhibition was -11.3% (inactive). Turning to `CC(C)(C)c1cc(=O)n(-c2ccccc2)[nH]1`, the inhibition was 64.7% (active). Consider `CCn1cc(C(=O)OCC(=O)c2cc(C)n(-c3cccc(C(F)(F)F)c3)c2C)c(=O)c2ccc(C)nc21`, for which the inhibition was -6.6% (inactive). As to `COCCCn1c(=NC(=O)c2ccc3c(c2)OCO3)c(C#N)cc2c(=O)n3cccc(C)c3nc21`, the inhibition was 1.8% (inactive). `Cc1ccc(C(=O)Nc2ccc(Cl)cc2C)c(Cl)c1`: the inhibition was -5.9% (inactive). For `COC(=O)c1sc(=S)n(-c2ccccc2OC)c1N` the value was 0.3% (inactive). In the case of `O=C(O)c1cc(S(=O)(=O)N2CCOCC2)ccc1N1CCOCC1`, the inhibition is -1% (inactive). In the case of `CCN1CCN(CCCNC(=O)C(=O)c2c(C)[nH]c3ccccc23)CC1`, the inhibition was -6.7% (inactive). `COc1ccc(C(=O)C2CCCN(C(=O)COc3ccc(C(C)=O)cc3)C2)cc1F` (configuration not stated): the inhibition was 57.4% (active). Turning to `O=C(NCc1ccncc1)c1ccc(N2CCCC2)c([N+](=O)[O-])c1`, the inhibition was 72.1% (active).

Turning to `c1ccc(C2=Nn3c(nnc3-c3n[nH]c4c3CCC4)SC2)cc1`, the inhibition is 8% (inactive). As to `COc1ccc(CN2C(=O)NC3(CCOc4ccccc43)C2=O)cc1F` (configuration not stated), the inhibition is 7.7% (inactive). In the case of `O=C(NCc1ccccc1)C(c1cccs1)N(C(=O)c1csnn1)C1CC1` (configuration not stated), the inhibition was 4.8% (inactive).

`COc1ccc(Nc2cc(C)nc3ccccc23)cc1`: the inhibition was 16% (inactive).

Take `Cc1cccc(NC(=S)N(CCCN2CCOCC2)Cc2ccccn2)c1`: the inhibition is -1.4% (inactive).

Take `COC(=O)Cc1c(C(=O)OC)nnn1-c1ccc(OC(F)(F)F)cc1`: the inhibition is -7.2% (inactive). Turning to `CC(C)(CNS(C)(=O)=O)SCc1ccc(Cl)cc1`, the inhibition is -12.2% (inactive). Take `O=C(O)c1nn(-c2ccccc2)c(-c2ccccc2)c1C(=O)c1ccccc1`: the inhibition is -12.5% (inactive). The value for `CCOc1ccc(/C=C2\SC(=S)NC2=O)cc1OC` was -12% (inactive).

Regarding `COc1ccccc1NS(=O)(=O)c1cc(NC(=O)c2ccc(=O)[nH]c2)ccc1N1CCOCC1`, the inhibition is 0.7% (inactive).

Turning to `CN1C(=O)SC(Nc2ccc(F)cc2)C1=O` (configuration not stated), the inhibition was 3.1% (inactive). Take `CC1CCN(C(=O)CSc2nnc(CSc3ncccn3)n2C)CC1`: the inhibition was -8.9% (inactive). On to `Oc1ccc(Br)cc1C=Nc1ccc2c3c(cccc13)CC2`, for which the inhibition was 38.4% (inactive). For `COc1ccc(NC(=O)CCCn2c(=O)c3sccc3n(Cc3ccccc3C)c2=O)cc1` the value was 6.6% (inactive). As for `S=C(c1ccc(-c2cc(Cl)ccc2Cl)o1)N1CCOCC1`, the inhibition is 11.6% (inactive). `CCOC(=O)COc1ccc(S(=O)(=O)NCC2CCCO2)cc1` (configuration not stated): the inhibition is -1.8% (inactive).

Take `C[N+](C)(C)CCCNC(=O)c1ccc(/C=N/O)nc1`: the inhibition is 83.5% (active). In the case of `Cc1nc2sc(C(c3cccc(F)c3)N3CC(C)OC(C)C3)c(O)n2n1` (configuration not stated), the inhibition was -12.7% (inactive). For `CCOc1ccccc1NC(=O)CCS(=O)(=O)c1cccc2nonc12`, the inhibition is 0.7% (inactive). With `O=C(/C=C/Sc1ccccc1)c1ccc(Cl)cc1`, the inhibition was -10% (inactive). For `Cc1cc(C(=O)Nc2ccc(C(=O)O)cc2)c(-c2ccccc2)o1`, the inhibition is 4% (inactive).

For the compound `COc1ccc(NC(=S)Nc2ccc3nccnc3c2)cc1`, the inhibition was 83.8% (active). For `COc1ccc(OC)c(Nc2nc(=O)c3cccnc3s2)c1` the value was 68.3% (active); for `NC(=O)N/N=C/c1ccccc1OCC(=O)NCc1ccccc1`, 1.8% (inactive). As to `COc1ccc2c(c1)Cc1sc(NC(=O)c3ccccc3)nc1-2`, the inhibition is 3.2% (inactive). Regarding `COC(=O)C1=C(C(=O)OC)SC2(S1)C(C(=O)OC)=C(C(=O)OC)SC1=C2c2cc(C)cc(C)c2NC1(C)C`, the inhibition was 18.1% (inactive). As to `O=c1c2ccccc2c2ccccc2c(=O)n1-c1ccccc1`, the inhibition is 3.9% (inactive). As for `Cc1cc(C)c2sc(N(CCCN(C)C)C(=O)COc3ccc(Cl)cc3)nc2c1`, the inhibition is 50.2% (active). The value for `Cc1cccc(Oc2c([N+](=O)[O-])c(=O)n(C)c3ccccc23)c1` was 76% (active). For the compound `Cc1ccc(C)c(NC(=S)Nc2cccnc2)c1`, the inhibition is -7% (inactive).

For the compound `COc1cccc(NC(=O)C2CC(=O)N(C)C(=Nc3cccc(F)c3)S2)c1` (configuration not stated), the inhibition was 15.4% (inactive). On to `COc1ccc(CCC(=O)NNC(=S)Nc2cccc(C(C)=O)c2)cc1`, for which the inhibition is 1.2% (inactive). Take `C=C(C)CSc1nnc2n(N)c(=O)c3ccccc3n12`: the inhibition is -4.8% (inactive).

On to `CCN(CC(=O)NCCc1ccc(S(N)(=O)=O)cc1)Cc1nc2cc(OC)c(OC)cc2c(=O)[nH]1`, for which the inhibition is -4.3% (inactive). On to `Cc1ccc(-c2nn(CC(=O)NCc3ccccn3)c(=O)c3ccccc23)cc1S(=O)(=O)N(C)C`, for which the inhibition is -28.3% (inactive). For `N#Cc1cn(CCOC(=O)c2cccc(C(F)(F)F)c2)c(=O)[nH]c1=O`, the inhibition was 4.3% (inactive).

In the case of `Cc1c(Nc2cc(N3CCCC(C)C3)c3nonc3c2[N+](=O)[O-])c(=O)n(-c2ccccc2)n1C` (configuration not stated), the inhibition was 45.8% (inactive). As to `O=C(O)c1cc2c(ccc3ccccc32)o1`, the inhibition was 4.1% (inactive). With `COc1ccc(CC(NC(C)=O)C(=O)NC2CCN(C(=O)NCc3ccccc3)CC2)cc1OC` (configuration not stated), the inhibition was -4.4% (inactive). For `Cn1c(N)c(C(=O)Nc2ccc3ccccc3c2)sc1=S`, the inhibition is 64.8% (active). The value for `COc1ccc(-c2oc3cc(OC)c(O)c(OC)c3c(=O)c2OC)cc1O` was 3.4% (inactive); that for `CCOc1ccc(NC(=S)Nc2cccc3cnccc23)cc1` was 64.9% (active). Consider `O=[N+]([O-])c1ccc(Sc2n[nH]c(-c3ccccc3)n2)nc1`, for which the inhibition is 16.5% (inactive). For `O=C(CSCc1ccc(Br)cc1)N=Nc1c(O)[nH]c2ccccc12` the value was 4.5% (inactive). Turning to `Oc1ccccc1/C=C/c1noc(-c2ccccc2O)n1`, the inhibition was -7% (inactive). The value for `CCOC(=O)Cc1csc(NC(=O)c2cc(=O)c3ccccc3o2)n1` was -7.8% (inactive); that for `Cn1c(=O)c2c(nc(NC3CCCCC3)n2CC(=O)C23CC4CC(CC(C4)C2)C3)n(C)c1=O` was 1.2% (inactive). For `COc1ccc(CNC(=O)C(c2ccco2)N(C(=O)CNS(=O)(=O)c2ccccc2)c2ccccc2C)cc1` (configuration not stated), the inhibition is 14% (inactive). Turning to `O=C(COc1ccccc1[N+](=O)[O-])N/N=C/c1ccc(O)c([N+](=O)[O-])c1`, the inhibition was -10.2% (inactive).

With `Cc1ccc(C)c(NC(=S)Nc2cccc3cnccc23)c1`, the inhibition was 50.3% (active). In the case of `COc1cc(C(=O)NNC(=O)c2ccc(NC(C)=O)cc2)cc(OC)c1OC`, the inhibition was -4.2% (inactive).

On to `O=C(O)c1cc(-c2ccccc2)n[nH]1`, for which the inhibition was -12% (inactive). For `COc1ccc(S(=O)(=O)N2CCCC(C(=O)NCc3ccccn3)C2)cc1Cl` (configuration not stated) the value was 62.4% (active); for `Oc1ccc(/C=N/NC(=S)NCCN2CCOCC2)c(O)c1`, -8.8% (inactive); for `C=CCN1C(=O)C(C)(C)Nc2ccccc21`, 6.9% (inactive). In the case of `COc1ccc(C(=O)COC(=O)CCN=C2NS(=O)(=O)c3ccccc32)cc1OC`, the inhibition is -5.9% (inactive). The value for `COc1ccc(C(=O)/C=C/C(=O)N(Cc2ccccc2OC)C(C(=O)NC2CCCCC2)c2ccncc2)c(O)c1` (configuration not stated) was 13.1% (inactive); that for `CC(=O)N1C(=O)/C(=C2\SC(=S)N(c3c(C)n(C)n(-c4ccccc4)c3=O)C2=O)c2ccccc21` was 64.9% (active); that for `O=C1CCC/C1=C/Nc1ccc2c(c1)OCO2` was 26.9% (inactive).

In the case of `O=C(C1CCCN(CCCc2ccccc2)C1)N1CCCCCC1` (configuration not stated), the inhibition was -9.9% (inactive). The value for `CCN(CC)S(=O)(=O)c1ccc(/C=C/C(=O)OCC(=O)Nc2ccc(C(N)=O)cc2)cc1` was -5.2% (inactive). Turning to `O=C(CCc1ccccc1)Nc1ccc(N2CCOCC2)c(Cl)c1`, the inhibition was 11.3% (inactive).

As to `CCn1c(COc2cccc3ccccc23)nnc1SCC(=O)OC1CCCCC1`, the inhibition was 17.8% (inactive). The value for `CC(=O)Nc1cc(OC(C)=O)c2nonc2c1OC(C)=O` was 83.9% (active). For `CCOC(=O)C1=C(C)N(C)C(=O)NC1c1cc2c(cc1[N+](=O)[O-])OCO2` (configuration not stated) the value was 35.3% (inactive); for `COc1cc2c(C#N)c(N3CCN(C)CC3)nc(N)c2c(N)n1`, 42.5% (inactive); for `Oc1c(C(c2ccccn2)N2CCOCC2)ccc2cccnc12` (configuration not stated), 60.9% (active). Take `CCOC(=O)c1ccccc1Nc1cc(C)nc2nc(C)nn12`: the inhibition is 5.5% (inactive). With `O=C(NC1CCCC1)c1ccc(CS(=O)(=O)c2ccc(Br)cc2)o1`, the inhibition is -7% (inactive).

The term inhibition denotes the relative decrease from the control value, in per cent.

The values are drawn from PubChem BioAssay AID1209 (Sanford-Burnham Center for Chemical Genomics, 2008).
